Source: PubChem
An excerpt weighted towards active compounds, which were near 10% of everything screened.
HPGD block: qHTS Assay for Inhibitors of HPGD (15-Hydroxyprostaglandin Dehydrogenase) | AID 894, 2007 | Potency, µM, for the others: at the highest dose activity change, negative = inhibition, actives largely listed as inhibitors | 15-hydroxyprostaglandin dehydrogenase [NAD(+)] (Homo sapiens), P15428 | hit rate 4.3% among 150,000 | purified HPGD, NADH fluorescence kinetic, PGE2 substrate; further: potency means the concentration at half of the fitted maximal effect
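NADH formation kinetics: reaction with 30 uM PGE2 and 1 mM NAD+ (final), 20 nM enzyme, Tris-HCl pH 8 with Tween 20, after 15 min compound preincubation at room temperature. Fluorescence change, last versus first of five reads.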
LMNA splice mod: qHTS Assay for Modulators of Lamin A Splicing | Potency, µM (doses to about 46.1 µM), for the others: top-dose ratio change, negative = inhibition, usual class: inhibitors | hit rate 0.01% among 200,000 | HeLa LMNA splicing GFP/RFP minigene ratio, 48 h | AID 1487, 2009; active means well fitted inhibition curve with a large enough effect in the signal ratio, with a control signal flat, not every such curve was filed as active; inconclusive means small, poorly fitted or top-dose-only effect, or effect the other way, or a change in a side signal; the % refers to the signal ratio; further: potency means the concentration at half of the fitted maximal effect
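S3 HeLa cells stably expressing lamin A-EGFP splicing minigene plus DsRed2, 600 cells/well, 48 h compound exposure at 37C. Laser-scanning cytometry; analysed as GFP (500-530 nm)/RFP (575-640 nm) total intensity ratio; 0.5% DMSO vehicle.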
PNC assembly inh: High Content Assay for Compounds that inhibit the Assembly of the Perinucleolar Compartment; PC3M PTB-GFP, PNC prevalence imaging, 16 h; stronger effect = lower value; activity change (PNC), negative = inhibition, % at 10 µM; hit rate 3.1% among 140,000; AID 2417, 2010;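 active means readout at or below -70, meaning at least 70% loss of cells showing the perinucleolar compartment, a nuclear body marking cancer cells; inconclusive means readout between -30 and a set limit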;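 further: plate controls were DMSO wells for no effect and camptothecin positive control wells for full effect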
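Compounds are pinned in duplicate onto adhered PC3M cells stably expressing GFP-tagged PTB and incubated 16 h at 37 C. Cells are then fixed, nuclei stained with Hoechst, and PNC-positive cells counted.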
ALDH1A1 block: qHTS Assay for Inhibitors of Aldehyde Dehydrogenase 1 (ALDH1A1) | Potency, µM (doses to about 75.3 µM), for inactives: at the highest dose activity, negative = inhibition, usual class: inhibitors | Aldehyde dehydrogenase 1A1 (Homo sapiens), P00352 | Purified ALDH1A1, NADH fluorescence, propionaldehyde substrate | AID 1030, 2008 | hit rate 7.3% among 220,000;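 further: potency means the concentration at half of the fitted maximal effect; plate controls were no enzyme wells and a reference inhibitor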
Target sequence (P00352 whole entry, looked up): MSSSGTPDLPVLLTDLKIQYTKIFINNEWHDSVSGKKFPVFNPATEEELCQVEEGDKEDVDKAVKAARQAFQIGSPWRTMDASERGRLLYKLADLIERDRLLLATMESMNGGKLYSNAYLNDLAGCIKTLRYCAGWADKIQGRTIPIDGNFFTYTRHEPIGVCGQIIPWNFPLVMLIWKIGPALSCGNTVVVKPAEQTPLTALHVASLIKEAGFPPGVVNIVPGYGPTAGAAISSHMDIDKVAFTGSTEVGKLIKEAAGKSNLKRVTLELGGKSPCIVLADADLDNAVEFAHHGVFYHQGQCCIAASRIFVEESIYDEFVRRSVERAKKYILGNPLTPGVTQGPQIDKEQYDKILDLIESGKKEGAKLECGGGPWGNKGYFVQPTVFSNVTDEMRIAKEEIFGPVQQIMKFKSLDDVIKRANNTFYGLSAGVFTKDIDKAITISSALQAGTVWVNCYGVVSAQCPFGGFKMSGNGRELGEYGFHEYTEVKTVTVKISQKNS
Luc counter: Counterscreen for Luciferase (Kinase-Glo TM) Inhibition | Kinase-Glo luciferase, ATP luminescence, 8 min | Potency, µM (highest dose often 38.3 µM), for the others: at the top dose activity change, negative = inhibition, usual class: inhibitors | hit rate 0.28% among 200,000; active means well fitted inhibition curve with a large enough effect; inconclusive means small, poorly fitted or top-dose-only effect; further: potency means the concentration at half of the fitted maximal effect; nearly all actives have a fitted effect of over 60% in size
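Inhibition of Kinase-Glo luciferase light generation was assessed at 10 uM ATP in pH 7.2 imidazole buffer, with luminescence measured after eight minutes at ambient temperature.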
* hit, by the source's call; [ ] = remark or other dose. Unless noted, the call rests on the fitted dose curve; in most records, active means well fitted inhibition curve with a large enough effect (not every such curve was filed as active); inconclusive means small, poorly fitted or top-dose-only effect, or another doubt; inactive means no such curve, though single readings can be large or run the other way. Unless noted, on the % scale 0 is the no-effect control and ±100 the full control effect.

For CSc1nc(N)c2ncn([C@@H]3O[C@H](COP(=O)(O)OP(=O)(O)OP(=O)(O)O)[C@H](O)[C@H]3O)c2n1 the results were HPGD block -16%, LMNA splice mod inconclusive, ALDH1A1 block 8% and Luc counter inconclusive.
O=c1oc(Nc2ccccc2F)nc2ccccc12 was read as LMNA splice mod 4%, PNC assembly inh -10 and ALDH1A1 block 20µM*.
Screening CC(=O)OC1CC2C(C)(C)C(=O)CC[C@]2(C)C2CC[C@]3(C)C(=CC(=O)OC3c3ccoc3)[C@]12C (stereo partly drawn) returned HPGD block 1%, ALDH1A1 block 5% and Luc counter -4%.
Screening CC(=O)Nc1ccc(-c2nnc(SCC(=O)Nc3ccc4c(c3)oc3ccccc34)n2C)cc1 returned HPGD block -19%, LMNA splice mod -4%[0.0737 µM], PNC assembly inh 29, ALDH1A1 block 0.4µM* and Luc counter -4%.
Screening Cc1ccccc1Cn1c(O)c(N=NC(=S)Nc2ccccc2F)c2ccccc21 returned LMNA splice mod inconclusive, ALDH1A1 block 32µM* and Luc counter -2%.
`Cc1c(C(=O)Nc2ccccc2)sc2nc(-c3cc4ccccc4oc3=O)[nH]c(=O)c12` gave LMNA splice mod -9%[46 µM].
For CCOC(=O)c1noc2nc(C)n(Cc3cccc(C#N)c3)c(=O)c12 the results were LMNA splice mod 7%[46 µM].
`Cc1nc(NC(=S)NC(=O)c2cccs2)sc1C(=O)N(C)C` gave HPGD block 22µM*, LMNA splice mod 26%, PNC assembly inh -20, ALDH1A1 block 4.5µM* and Luc counter 12%.
COc1cccc(NC(=O)CSc2nc3ccccc3n2C)c1 was read as LMNA splice mod -3%[46 µM], ALDH1A1 block 6% and Luc counter 0%.
For COc1cc(/C=C2/C(=O)NN(c3cccc(F)c3)C2=O)ccc1OC(=O)c1ccco1 the results were HPGD block 4µM*, LMNA splice mod -11%, PNC assembly inh -81*, ALDH1A1 block 22µM* and Luc counter -1%.
CCSc1nnc(-c2ccc(Cl)cc2Cl)o1 was read as HPGD block 14µM*, LMNA splice mod 5%, PNC assembly inh -4, ALDH1A1 block inconclusive and Luc counter -9%.
CCOC(=O)c1cc(CC)sc1NC(=O)c1cc([N+](=O)[O-])ccc1N1CCOCC1 was read as HPGD block -14%, LMNA splice mod -2%, PNC assembly inh -84*, ALDH1A1 block inconclusive and Luc counter 0%.
`CCOc1ccccc1N(CC)C(=O)c1noc2c1COc1ccc(C)cc1-2` gave LMNA splice mod -5%[46 µM].
O=C(NCc1ccccc1Cl)C1CCCN(c2ncnc3onc(-c4ccc(F)cc4)c23)C1 (stereo not drawn) was read as LMNA splice mod -10%[46 µM].
For COc1ccc(-c2c(C)nn(-c3ccccc3)c2N)cc1 the results were HPGD block 20µM*, LMNA splice mod 6%, PNC assembly inh -10, ALDH1A1 block -3% and Luc counter 6%.
`COc1ccc(C2CC(c3cccs3)=NN2C(=O)CSC2=NN3CCCC(=O)N=C3S2)cc1` (stereo not drawn) gave HPGD block -14%, LMNA splice mod -14%, PNC assembly inh 32, ALDH1A1 block inconclusive and Luc counter 4%.
For O=C1CCCc2c1cc(C(=O)O)c(=O)n2-c1ccccc1 the results were LMNA splice mod inconclusive, ALDH1A1 block 1% and Luc counter 0%.
For N#CC1=C(N)NC(SCc2ccc(F)cc2)=C(C#N)C12CCCCC2 the results were HPGD block -10%, LMNA splice mod -5%, PNC assembly inh -2, ALDH1A1 block inconclusive and Luc counter -2%.
Cc1ccc(/C=N/n2c(=O)c(C(C)(C)C)nn3cnnc23)cc1 was read as HPGD block -12%, LMNA splice mod -6%, PNC assembly inh -94*, ALDH1A1 block 2% and Luc counter 0%.
CC(=O)NN1C(=O)/C(=C/c2ccc(Br)o2)SC1=S was read as HPGD block inconclusive, LMNA splice mod -14%, PNC assembly inh 32, ALDH1A1 block 25µM* and Luc counter 1%.
CCC1=C2CC[C@H]3C(=O)N(c4ccccc4)C(=O)[C@H]3[C@H]2[C@@]2(C)C(=O)N(Cc3ccccc3)C(=O)N2C1=O was read as HPGD block -12%, ALDH1A1 block 20µM* and Luc counter -8%.
`CC1(C)OC(C(O)(c2cc(C(F)(F)F)cc(C(F)(F)F)c2)c2cc(C(F)(F)F)cc(C(F)(F)F)c2)C(C(O)(c2cc(C(F)(F)F)cc(C(F)(F)F)c2)c2cc(C(F)(F)F)cc(C(F)(F)F)c2)O1` (stereo not drawn) gave ALDH1A1 block 17%[13.5 µM].
For CCOC(=O)c1cnc(-n2nc(C)cc2C)nc1NC1CCCCC1 the results were LMNA splice mod inconclusive, PNC assembly inh inconclusive and ALDH1A1 block 25µM*.
CCCCN(CC)C(=O)c1cc2c(=O)n3cccc(C)c3nc2n1C was read as LMNA splice mod 3%[46 µM].
CC(C)(C)OC(=O)N1CCC(c2c(C(=O)N3CCN(C(=O)c4ccco4)CC3)cnn2-c2ccc(Cl)cc2)CC1 was read as LMNA splice mod -3%[46 µM].
`COc1ccc(NC(=O)CSC2=Nc3ccccc3C3=NC(CCC(=O)NCc4ccco4)C(=O)N23)cc1` (stereo not drawn) gave LMNA splice mod -6%[46 µM].
For COc1cc(NC(=S)NCc2ccco2)cc(OC)c1 the results were HPGD block inconclusive, LMNA splice mod -5%, PNC assembly inh inconclusive, ALDH1A1 block inconclusive and Luc counter 1%.
Screening COc1ccc(NC(=O)NC2CCN(C(C)C)CC2)c(OC)c1 returned HPGD block -8%, LMNA splice mod -7%, PNC assembly inh -80*, ALDH1A1 block 9% and Luc counter 7%.
NNC(=O)c1nc[nH]c1C(=O)Nc1ccccc1[N+](=O)[O-] was read as LMNA splice mod -8%[46 µM], ALDH1A1 block 0.79µM* and Luc counter -4%.
For CCN(CC)C(=O)c1cccc(-c2ccc(OC)cc2)c1 the results were HPGD block 14µM*, LMNA splice mod inconclusive, PNC assembly inh 33, ALDH1A1 block 16% and Luc counter 0%.
`CC[C@@]12CCCN3CCc4c(n(c5ccccc45)C(=O)C1)[C@H]32` gave HPGD block -4%, LMNA splice mod inconclusive, ALDH1A1 block 5%[13.5 µM] and Luc counter -1%[7.66 µM].
O=S(=O)(O)c1cc(S(=O)(=O)O)c2c(N=Nc3cccc4ccccc34)c(O)ccc2c1 was read as HPGD block -8%, ALDH1A1 block inconclusive and Luc counter inconclusive.
